Of roughly 7,900 targets only a part is listed; those with a hit were picked by preference. About 0.6% of all pairs of compound and target were hits. Unmarked numbers belong to inactive results.
Assays:
Assay in all cases: log2 fold change, soluble protein after heating vs DMSO (PISA); higher = thermal stabilisation; K562 cells, 10 uM, 30 min; active = over 0.2 and 3.5 SD of the protein, either way, in both replicates (recomputed)
erlotinib = compound: C#Cc1cccc(Nc2ncnc3cc(OCCOC)c(OCCOC)cc23)c1 [erlotinib]
Method in brief: (§1)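 K562 cells at 2×10^6 cells/mL were treated with 10 μM compound for 30 min. Aliquots were heated for 3 min across 48°C-58°C, pooled, and extracted in PBS with 0.5% NP-40 at 4°C; soluble protein was the supernatant after 21,000xg for 90 min. Soluble protein was quantified by TMTpro 16plex LC-MS/MS with channel sums equalised, and reported as log2 fold change in thermal stability against DMSO controls, with values from duplicates.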

[1] = compound: C/C(=N\NC(=O)C1=CC(=CC=C1)S(=O)(=O)N2CCOCC2)/C3=C(C=CC(=C3)Cl)O
Method in brief: as §1

[2] = compound: C1=CC(=C(C=C1Cl)C2=NC3=NC=CN=C3C(=N2)NC4=CC=NC=C4)F
Method in brief: as §1

[3] = compound: C1=CC(=CC=C1C2=NC3=C(N2)C=C(C=C3)C(=O)N)OC4=CC=C(C=C4)Cl
Method in brief: as §1

[4] = compound: C1=CC2=C(C=CC(=C2)/C=C\3/C(=O)NC(=NCC4=CC=CS4)S3)N=C1
Method in brief: as §1

[5] = compound: C1=CC2=NC=CN=C2C=C1/C=C/3\C(=O)NC(=O)S3
Method in brief: as §1

[6] = compound: C1=CC=C(C=C1)C2=NC(=C(N2)C3=CC=NC=C3)C4=CC(=C(C=C4)Cl)O
Method in brief: as §1

[7] = compound: C1=CC=C2C(=C1)C3=NNC4=CC=CC(=C43)C2=O
Method in brief: as §1

[8] = compound: C1CCN(C1)C(=O)NC2=CC=CC(=C2)NC3=NC=C(C(=N3)NCCC4=CN=CN4)Br
Method in brief: as §1

[9] = compound: C1CN(CCC1(CC2=CC=C(C=C2)Cl)N)C3=NC=NC4=C3C=CN4
Method in brief: as §1

Chain of UniProt Q9NV06 (Q9NV06 whole entry, looked up): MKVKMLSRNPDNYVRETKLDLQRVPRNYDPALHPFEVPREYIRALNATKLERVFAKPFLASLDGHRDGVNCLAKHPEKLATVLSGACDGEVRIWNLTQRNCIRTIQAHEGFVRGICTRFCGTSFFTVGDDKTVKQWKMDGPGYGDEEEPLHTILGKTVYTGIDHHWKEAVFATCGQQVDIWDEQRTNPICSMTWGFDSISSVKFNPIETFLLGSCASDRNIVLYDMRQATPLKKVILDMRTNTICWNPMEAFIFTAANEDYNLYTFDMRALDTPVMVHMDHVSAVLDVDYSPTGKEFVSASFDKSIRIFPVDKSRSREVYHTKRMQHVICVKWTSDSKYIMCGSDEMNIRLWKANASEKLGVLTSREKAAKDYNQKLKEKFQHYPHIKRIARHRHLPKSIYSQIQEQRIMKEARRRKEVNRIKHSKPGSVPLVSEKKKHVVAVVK
Chain of UniProt Q8IX18 (Q8IX18 whole entry, looked up): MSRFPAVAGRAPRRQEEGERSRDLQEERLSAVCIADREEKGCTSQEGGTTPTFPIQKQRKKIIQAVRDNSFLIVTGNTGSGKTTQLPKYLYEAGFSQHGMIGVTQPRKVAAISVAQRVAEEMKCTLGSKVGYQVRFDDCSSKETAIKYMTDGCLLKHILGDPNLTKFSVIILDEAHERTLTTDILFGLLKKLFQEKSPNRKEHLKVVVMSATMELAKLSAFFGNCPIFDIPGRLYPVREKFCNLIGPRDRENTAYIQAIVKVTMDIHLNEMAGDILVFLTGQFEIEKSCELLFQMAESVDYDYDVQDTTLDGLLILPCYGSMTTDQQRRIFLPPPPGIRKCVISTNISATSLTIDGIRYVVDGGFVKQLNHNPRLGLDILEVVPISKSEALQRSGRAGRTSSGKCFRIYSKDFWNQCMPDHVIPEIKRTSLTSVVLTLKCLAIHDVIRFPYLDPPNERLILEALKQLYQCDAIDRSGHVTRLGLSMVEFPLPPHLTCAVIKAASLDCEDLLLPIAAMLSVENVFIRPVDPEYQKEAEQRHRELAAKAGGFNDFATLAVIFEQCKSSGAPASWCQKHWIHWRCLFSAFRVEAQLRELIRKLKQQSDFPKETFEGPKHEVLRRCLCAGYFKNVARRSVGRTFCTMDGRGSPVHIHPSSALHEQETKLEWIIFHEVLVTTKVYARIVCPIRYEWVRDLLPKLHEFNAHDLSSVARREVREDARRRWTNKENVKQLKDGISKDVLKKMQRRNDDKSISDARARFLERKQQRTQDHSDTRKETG
Chain of UniProt Q96KC8 (Q96KC8 whole entry, looked up): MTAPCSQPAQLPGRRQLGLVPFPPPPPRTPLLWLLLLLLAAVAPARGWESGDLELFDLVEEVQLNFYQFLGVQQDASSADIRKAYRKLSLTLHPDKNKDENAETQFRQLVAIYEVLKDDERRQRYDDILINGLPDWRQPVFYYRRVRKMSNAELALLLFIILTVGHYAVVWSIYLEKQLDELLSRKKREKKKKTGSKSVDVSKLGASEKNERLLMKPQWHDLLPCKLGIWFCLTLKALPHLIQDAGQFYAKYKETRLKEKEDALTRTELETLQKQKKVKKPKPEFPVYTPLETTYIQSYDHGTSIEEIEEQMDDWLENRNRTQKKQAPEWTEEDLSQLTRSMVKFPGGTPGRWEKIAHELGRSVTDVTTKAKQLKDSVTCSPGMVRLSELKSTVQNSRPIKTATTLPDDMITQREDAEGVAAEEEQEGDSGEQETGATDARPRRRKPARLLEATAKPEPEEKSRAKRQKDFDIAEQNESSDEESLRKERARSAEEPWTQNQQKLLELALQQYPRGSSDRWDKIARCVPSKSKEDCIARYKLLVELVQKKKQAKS
Chain of UniProt O60573 (O60573 whole entry, looked up): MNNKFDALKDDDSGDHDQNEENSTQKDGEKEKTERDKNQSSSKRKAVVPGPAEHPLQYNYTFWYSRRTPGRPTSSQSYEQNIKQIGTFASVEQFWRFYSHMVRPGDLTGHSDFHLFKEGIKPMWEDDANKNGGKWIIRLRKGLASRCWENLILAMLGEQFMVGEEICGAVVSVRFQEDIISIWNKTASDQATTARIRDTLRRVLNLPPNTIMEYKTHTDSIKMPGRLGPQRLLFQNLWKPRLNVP
Chain of UniProt Q9H4H8 (Q9H4H8 whole entry, looked up): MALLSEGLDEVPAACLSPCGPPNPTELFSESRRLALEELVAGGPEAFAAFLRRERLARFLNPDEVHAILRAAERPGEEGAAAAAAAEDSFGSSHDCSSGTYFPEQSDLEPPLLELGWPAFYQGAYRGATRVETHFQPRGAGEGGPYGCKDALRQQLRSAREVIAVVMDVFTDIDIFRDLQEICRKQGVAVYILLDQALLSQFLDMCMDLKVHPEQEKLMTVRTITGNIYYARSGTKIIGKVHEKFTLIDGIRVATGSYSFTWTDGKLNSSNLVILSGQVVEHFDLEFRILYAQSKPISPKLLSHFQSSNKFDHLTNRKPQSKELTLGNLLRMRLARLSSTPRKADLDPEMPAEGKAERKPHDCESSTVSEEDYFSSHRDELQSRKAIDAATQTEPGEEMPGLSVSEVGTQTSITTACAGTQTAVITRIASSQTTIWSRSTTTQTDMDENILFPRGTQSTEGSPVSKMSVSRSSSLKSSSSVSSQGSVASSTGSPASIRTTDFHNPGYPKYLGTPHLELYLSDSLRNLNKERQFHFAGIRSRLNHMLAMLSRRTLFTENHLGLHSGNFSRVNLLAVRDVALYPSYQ
Chain of UniProt Q96DF8 (Q96DF8 whole entry, looked up): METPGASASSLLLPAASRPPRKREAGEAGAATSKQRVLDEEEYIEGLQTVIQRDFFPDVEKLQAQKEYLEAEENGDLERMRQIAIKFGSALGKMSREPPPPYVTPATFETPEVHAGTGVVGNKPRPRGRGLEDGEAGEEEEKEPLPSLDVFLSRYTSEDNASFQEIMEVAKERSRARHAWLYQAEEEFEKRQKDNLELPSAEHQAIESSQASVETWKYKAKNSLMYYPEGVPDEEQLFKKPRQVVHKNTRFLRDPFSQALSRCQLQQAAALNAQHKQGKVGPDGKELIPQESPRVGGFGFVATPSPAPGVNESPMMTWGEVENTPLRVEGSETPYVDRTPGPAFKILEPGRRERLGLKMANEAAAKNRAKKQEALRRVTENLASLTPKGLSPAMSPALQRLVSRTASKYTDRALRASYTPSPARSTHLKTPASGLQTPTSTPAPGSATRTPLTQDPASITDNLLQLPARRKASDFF
Chain of UniProt Q5VYK3 (Q5VYK3 whole entry, looked up): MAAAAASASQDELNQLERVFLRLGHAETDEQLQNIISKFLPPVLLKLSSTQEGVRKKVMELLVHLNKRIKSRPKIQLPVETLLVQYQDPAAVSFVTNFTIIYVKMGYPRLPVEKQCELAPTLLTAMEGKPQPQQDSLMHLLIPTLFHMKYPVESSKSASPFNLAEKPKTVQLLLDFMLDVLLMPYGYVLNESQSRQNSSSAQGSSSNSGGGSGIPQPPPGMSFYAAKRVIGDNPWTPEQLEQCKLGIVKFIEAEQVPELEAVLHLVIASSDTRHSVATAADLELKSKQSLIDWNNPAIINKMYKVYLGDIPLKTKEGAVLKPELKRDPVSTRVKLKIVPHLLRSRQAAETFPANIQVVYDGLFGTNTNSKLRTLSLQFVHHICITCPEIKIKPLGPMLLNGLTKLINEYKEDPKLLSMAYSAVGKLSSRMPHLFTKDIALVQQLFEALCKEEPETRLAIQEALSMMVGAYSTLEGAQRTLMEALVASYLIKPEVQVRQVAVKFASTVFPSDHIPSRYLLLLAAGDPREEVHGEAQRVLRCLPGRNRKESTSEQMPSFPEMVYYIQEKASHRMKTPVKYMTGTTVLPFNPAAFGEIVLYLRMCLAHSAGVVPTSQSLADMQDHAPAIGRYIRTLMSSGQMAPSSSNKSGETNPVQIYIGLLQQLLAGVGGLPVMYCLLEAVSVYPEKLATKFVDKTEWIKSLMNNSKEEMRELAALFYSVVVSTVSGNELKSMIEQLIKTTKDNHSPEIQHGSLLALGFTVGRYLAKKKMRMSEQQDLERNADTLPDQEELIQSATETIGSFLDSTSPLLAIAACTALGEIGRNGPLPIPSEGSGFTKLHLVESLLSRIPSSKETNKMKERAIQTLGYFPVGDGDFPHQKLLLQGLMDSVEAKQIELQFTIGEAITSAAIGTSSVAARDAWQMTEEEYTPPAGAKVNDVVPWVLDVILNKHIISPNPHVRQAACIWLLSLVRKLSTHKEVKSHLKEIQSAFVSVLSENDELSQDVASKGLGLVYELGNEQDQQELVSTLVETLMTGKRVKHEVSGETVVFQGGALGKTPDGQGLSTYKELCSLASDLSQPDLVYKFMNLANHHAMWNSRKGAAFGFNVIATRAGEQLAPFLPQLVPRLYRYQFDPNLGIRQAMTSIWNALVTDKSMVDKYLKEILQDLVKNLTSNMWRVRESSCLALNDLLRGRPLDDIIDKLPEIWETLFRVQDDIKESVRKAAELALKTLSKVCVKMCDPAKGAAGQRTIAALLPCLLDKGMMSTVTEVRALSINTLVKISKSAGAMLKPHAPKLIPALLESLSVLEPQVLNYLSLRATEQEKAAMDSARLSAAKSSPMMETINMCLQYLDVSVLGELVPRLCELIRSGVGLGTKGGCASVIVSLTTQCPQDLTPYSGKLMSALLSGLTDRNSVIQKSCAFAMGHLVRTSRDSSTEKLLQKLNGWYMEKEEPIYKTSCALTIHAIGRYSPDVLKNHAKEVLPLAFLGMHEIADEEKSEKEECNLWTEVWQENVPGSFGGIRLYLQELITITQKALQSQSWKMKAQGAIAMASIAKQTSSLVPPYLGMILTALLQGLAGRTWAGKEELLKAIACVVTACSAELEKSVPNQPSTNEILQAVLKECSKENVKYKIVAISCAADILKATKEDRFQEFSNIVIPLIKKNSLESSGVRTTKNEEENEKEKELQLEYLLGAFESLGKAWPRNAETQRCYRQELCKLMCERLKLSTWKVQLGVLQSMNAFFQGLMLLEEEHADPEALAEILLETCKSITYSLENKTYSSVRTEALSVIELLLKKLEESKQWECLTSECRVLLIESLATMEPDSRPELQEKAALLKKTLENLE

Row | Target | log2 fold change (erlotinib) | log2 fold change [1] | log2 fold change [2] | log2 fold change [3] | log2 fold change [4] | log2 fold change [5] | log2 fold change [6] | log2 fold change [7] | log2 fold change [8] | log2 fold change [9]
1 | EIF4E2 (UniProt O60573) | 0.013 | 0.056 | -0.026 | -0.045 | -0.007 | -0.054 | -0.111 | -0.009 | -0.032 | -0.008
2 | ELOVL7 (UniProt A1L3X0) | -0.008 | 0.062 | -0.065 | 0.009 | 0.182 |  |  | -0.162 | 0.078 | 0.065
3 | DHCR24 (UniProt Q15392) | 0.393 | 0.068 | -0.151 | 0.092 | 0.081 | -0.024 | 0.03 | -0.009 | -0.066 | -0.074
4 | EED, A0A5F9ZI63 | 0.056 | 0.049 | -0.04 | 0.028 | -0.1 | 0.05 | -0.036 | -0.033 | 0.032 | 0.012
5 | DBR1 (UniProt Q9UK59) | 0.031 | 0.042 | -0.052 | 0.025 | -0.033 | 0.002 | 0.069 | 0.006 | -0.026 | 0.044
6 | FAF2 (UniProt Q96CS3) | 0.009 | 0.078 | -0.003 | 0.02 | 0.049 | 0.03 | 0.15 | 0.009 | 0.035 | 0.004
7 | DOCK8 (UniProt Q8NF50) | 0.259 | 0.001 | 0.182 | 0.04 | -0.092 | -0.021 | -0.046 | 0.059 | -0.076 | -0.071
8 | DDX46 (UniProt Q7L014) | 0.053 | 0.23 | 0.134 | 0.081 | 0.034 | 0 | -0.023 | -0.022 | -0.062 | -0.141
9 | CYP24A1 (UniProt Q07973) | -0.042 | -0.796 (active) |  | -0.072 | 0.015 | -0.13 | 0.091 | -0.057 | 0.179 | 0.046
10 | ELF1 (UniProt P32519) | -0.016 | -0.052 | 0.068 | 0.028 | -0.003 |  | 0.082 | -0.091 | 0.013 | -0.092
11 | CTU1 (UniProt Q7Z7A3) | 0.05 | -0.01 | 0.079 | 0.047 | 0.079 | 0.011 | 0.04 | 0.042 | 0.032 | 0.008
12 | DDX27 (UniProt Q96GQ7) | 0.104 | -0.116 | -0.287 | 0.015 | 0.059 |  | -0.039 | 0.025 | -0.064 | -0.259
13 | ECPAS (UniProt Q5VYK3) | 0.058 | 0.087 | 0.001 | -0.06 | 0.042 | 0.009 | 0.048 | -0.01 | -0.028 | -0.018
14 | DCAF13 (UniProt Q9NV06) | -0.085 | -0.172 | -0.441 | 0.079 | -0.114 | -0.05 | -0.034 | -0.047 | 0.044 | -0.094
15 | EZH2 isoform 2 (UniProt Q15910) | -0.036 | 0.129 | 0.163 | 0.084 | 0.046 | 0.048 |  | 0.054 | -0.106 | -0.062
16 | EEF1G isoform 2 (UniProt P26641) | -0.051 | 0.062 | -0.009 | -0.016 | -0.036 | -0.021 | 0.083 | 0.012 | 0.001 | -0.031
17 | DAXX (UniProt Q9UER7) | 0.212 | -0.662 (active) |  | 0.037 | 0.072 | 0.012 | 0.055 | 0.009 | -0.148 | 0.224
18 | DNAJC7 (UniProt Q99615) | 0.02 | 0.065 | 0.061 | -0.002 | 0.014 | 0.024 | 0.013 | 0.023 | 0.005 | -0.043
19 | EIF2AK3 (UniProt Q9NZJ5) | 0.056 | 0.022 | 0.091 | -0.222 | 0.421 | -0.311 |  | -0.016 | 0.148 | 0.075
20 | ELAC1 (UniProt Q9H777) | 0.035 | -0.068 | 0.04 | -0.061 | 0.041 |  |  | -0.021 |  | 
21 | FAM118B (UniProt Q9BPY3) | 0.164 | 0.098 | 0.195 | -0.084 | 0.123 | 0 | 0.044 | -0.021 | -0.045 | -0.023
22 | FAM114A2 (UniProt Q9NRY5) | -0.001 | 0.051 | 0.055 | -0.002 | 0.008 | 0.067 | -0.018 | -0.04 | -0.002 | -0.021
23 | DEGS1 (UniProt O15121) | -0.075 | 0.076 | -0.113 | 0.145 | 0.049 | -0.003 |  | -0.096 | -0.245 | 0.32
24 | EEF1A1 (UniProt P68104) | -0.083 | 0.119 | 0.051 | 0.062 | -0.062 | -0.343 | 0.195 | 0.135 | -0.055 | 0.122
25 | DHX40 (UniProt Q8IX18) | 0.019 | 0.05 | -0.008 | 0.071 | 0.044 | 0.092 | -0.046 | -0.034 | -0.071 | -0.038
26 | ESS2 (UniProt Q96DF8) | -0.057 | -0.05 | -0.013 | 0.046 | -0.083 | 0.04 | -0.055 | -0.071 | -0.008 | 0.096
27 | DNAJC1 (UniProt Q96KC8) | 0.001 | 0.096 | 0.059 | 0.014 | 0.082 | 0.004 | -0.021 | -0.022 | -0.001 | 0.027
28 | FAM83D (UniProt Q9H4H8) | 0.035 | 0.027 | -0.124 | -0.015 | -0.016 | 0.02 | 0.086 | 0.059 | -0.071 | -0.062

Source: the supplement of paper PMC10849652
